Here are results for 57 compounds from PMC4336329 (PLoS ONE, 2015).

Molecules are shown by their SMILES. Out of some 310,000 compounds screened, about 14,000 (4.5%) showed an effect of 50% or more. Effects have a minus sign here. This excerpt belongs to a sample that is enriched for strong results.
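Also: peak tail current of the secondary pulse compared with the same well before compound.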

In this assay the target is human ether-à-go-go-related gene (hERG) potassium channel (human, UniProt Q12809). The experiment in a line: primary screen, population patch clamp on CHO cells stably expressing hERG; higher = less effect of the substance.
human ether-à-go-go-related gene (hERG) potassium channel, sequence (Q12809 whole entry, looked up): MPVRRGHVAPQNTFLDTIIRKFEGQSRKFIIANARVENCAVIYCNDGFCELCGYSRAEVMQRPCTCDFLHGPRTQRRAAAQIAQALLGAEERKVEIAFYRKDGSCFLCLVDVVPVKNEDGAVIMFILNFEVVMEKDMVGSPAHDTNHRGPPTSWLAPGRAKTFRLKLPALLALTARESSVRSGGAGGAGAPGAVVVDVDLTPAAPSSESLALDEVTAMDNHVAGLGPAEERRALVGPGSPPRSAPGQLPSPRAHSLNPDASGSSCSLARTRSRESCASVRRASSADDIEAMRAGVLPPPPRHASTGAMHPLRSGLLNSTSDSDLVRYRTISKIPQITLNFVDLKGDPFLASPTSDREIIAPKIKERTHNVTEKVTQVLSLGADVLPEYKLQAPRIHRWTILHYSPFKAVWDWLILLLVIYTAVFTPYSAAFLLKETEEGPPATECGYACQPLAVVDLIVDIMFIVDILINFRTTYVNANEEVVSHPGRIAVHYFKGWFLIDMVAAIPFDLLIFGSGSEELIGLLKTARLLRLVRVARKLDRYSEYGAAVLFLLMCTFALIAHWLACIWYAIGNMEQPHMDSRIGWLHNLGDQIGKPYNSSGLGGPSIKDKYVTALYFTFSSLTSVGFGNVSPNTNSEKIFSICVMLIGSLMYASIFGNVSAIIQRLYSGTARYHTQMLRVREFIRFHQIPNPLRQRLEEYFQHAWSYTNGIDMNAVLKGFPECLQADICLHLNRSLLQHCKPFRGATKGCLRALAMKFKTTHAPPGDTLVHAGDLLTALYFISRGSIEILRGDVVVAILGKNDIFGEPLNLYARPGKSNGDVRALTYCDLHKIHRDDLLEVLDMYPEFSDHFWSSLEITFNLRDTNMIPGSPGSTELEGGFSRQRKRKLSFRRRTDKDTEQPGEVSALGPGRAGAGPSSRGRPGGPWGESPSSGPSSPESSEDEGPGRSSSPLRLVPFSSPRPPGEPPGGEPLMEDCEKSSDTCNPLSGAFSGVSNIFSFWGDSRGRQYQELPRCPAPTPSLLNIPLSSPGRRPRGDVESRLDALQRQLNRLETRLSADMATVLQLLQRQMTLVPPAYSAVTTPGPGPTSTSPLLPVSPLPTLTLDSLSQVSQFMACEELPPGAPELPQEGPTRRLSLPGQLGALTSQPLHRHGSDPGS
For the compound `Cc1cc(C(=O)N2CCc3ccccc3C2)n[nH]1`, the “hERG current change (%, negative = inhibition) at 10uM” value came to 5.11%.
In the case of `COc1ccc(/C=N/Nc2nc3ccccc3[nH]2)cc1OC` it was -21.8%; in that of `C/C(=N\NC(=O)CN1CCN(c2ccc(F)cc2)CC1)c1ccco1`, -30.3%.
In the case of `CCOC(=O)C1CCN(C(=O)COc2ccc(Br)cc2C)CC1` it was -19.3%; in that of `Cc1ccc(Nc2nnc(SCC(=O)NC3CC3)s2)cc1`, 9.41%; in that of `COc1cc(CN2CCC(C(=O)N3CCN(c4ccccc4F)CC3)CC2)ccc1O.O=C(O)C(=O)O`, -19.9%.
With `O=C(OCC(=O)N1CCCC1)c1ccc(NS(=O)(=O)c2cccs2)cc1O` the figure was 17.1%; with `O=C(Nc1ccc(OCC(=O)N2CCOCC2)cc1)Nc1cccc(Cl)c1`, -7.18%.
As for `COc1ccc(OC)c(-c2csc(NC(=O)C3c4ccccc4Oc4ccccc43)n2)c1`, the “hERG current change (%, negative = inhibition) at 10uM” value is reported as -5.7%.
In the case of `Cl.O=[N+]([O-])c1ccc(N2CCN(Cc3ccccc3)CC2)nc1`, the “hERG current change (%, negative = inhibition) at 10uM” value was -59%.
Regarding `O=C(NNC(=O)C1CCN(c2ncccn2)CC1)c1ccc(Cl)cc1`, the “hERG current change (%, negative = inhibition) at 10uM” value is listed as 0.113%.
In the case of `CC(=O)c1c(C)[nH]c(C(=O)OCC(=O)N2CC(C)OC(C)C2)c1C` (stereo not drawn) it was 20.7%.
With `CCCOc1ccc(N2C(=O)CC(NCCNc3ccc(S(=O)(=O)CC)cc3)C2=O)cc1` (stereo not drawn) the figure was -59.9%.
In the case of `Cc1ccc(NC(=O)C(=O)NCc2ccc(/C=N/NC(=O)c3c(C)nc4ccccn34)o2)cc1` it was 1.37%.
`Cn1c(N2CCN(C(=O)Nc3ccc(C(F)(F)F)cc3)CC2)nc2ccccc21`: the “hERG current change (%, negative = inhibition) at 10uM” value is listed as -41.3%.
In the case of `Cc1ccc(C(=O)N2CCCC2)cc1S(=O)(=O)N1CCOCC1` it was 1.43%; in that of `CCC(C)NC(=O)C1CCN(c2nc(OC)nc(OC)n2)CC1` (stereo not drawn), -4.66%.
Turning to `O=C(CN(Cc1ccccc1F)C(=O)c1csnn1)NCc1ccc2c(c1)OCO2`, the “hERG current change (%, negative = inhibition) at 10uM” value came out at -22%.
On to `Cc1cc(N2CCN(Cc3nc(-c4ccc(F)cc4)oc3C)CC2)cc(C)n1`, for which the “hERG current change (%, negative = inhibition) at 10uM” value was -53.8%.
Take `CCOC(=O)C1=NN(C(=O)c2ccc(OC)cc2)C(O)(c2ccc(Cl)cc2)C1` (stereo not drawn): the “hERG current change (%, negative = inhibition) at 10uM” value is -75.5%.
In the case of `C=CCc1cccc(/C=N/NC(=O)c2ccccc2Br)c1O` it was -50.2%; in that of `CCOC(=O)c1[nH]c2ccccc2c1N=CN(C)C`, -28.9%; in that of `CCOC(=O)C1CCCN(C(=O)CNC(=O)c2nn(-c3ccc(OC)c(Cl)c3)c(=O)c3ccccc23)C1` (stereo not drawn), -5.66%.
For the compound `COc1ccc(/C(N)=N/OC(=O)c2ccc(C)c([N+](=O)[O-])c2)cc1`, the “hERG current change (%, negative = inhibition) at 10uM” value is -6.61%.
In the case of `CN1CCN(CCC(=O)Nc2cccc(F)c2)CC1` it was -1.22%.
With `Cc1ccc(NC(=O)/C(=C\c2cccnc2)NC(=O)c2ccco2)cc1` the figure was -28.5%; with `Cc1cccc(/C=N/n2c(C)nnc2C)c1`, -0.651%; with `Nc1ccccc1SCC(=O)Nc1ccc2c(c1)OCCO2`, 3.12%.
For the compound `COc1ccc(OCC(=O)Nc2ccc3c(c2)n(C)c(=O)n3C)cc1`, the “hERG current change (%, negative = inhibition) at 10uM” value is on record as -3.51%.
For `CN(C)CCn1c(=O)n(C2CCCCC2)c(=O)c2c3c(sc21)CCCCC3`, the “hERG current change (%, negative = inhibition) at 10uM” value was -25.3%.
In the case of `O=C(Nc1ccc(Oc2ccccc2)nc1)C1CCN(Cc2ccccc2)CC1` it was -54.9%; in that of `Cc1ccc(OCCNC(=O)/C=C/c2ccccc2)cc1C`, -8.32%.
Take `Cc1c(Br)c([N+](=O)[O-])nn1CCCC(=O)NC(C)c1ccccc1` (stereo not drawn): the “hERG current change (%, negative = inhibition) at 10uM” value was -16.2%.
Regarding `Cc1ccc(OCc2nnc(SCC(=O)Nc3sc(C)c(C)c3C#N)n2C)cc1`, the “hERG current change (%, negative = inhibition) at 10uM” value is on record as 12.8%.
With `CC(=O)Nc1ccc(C2CN(C)CC2C(=O)c2ccc(Cl)cc2)cc1` (stereo not drawn) the figure was -31.8%; with `CN(C)c1nc(NCc2ccccc2)nc(N/N=C/c2cccc(Br)c2)n1`, 29.7%; with `O=C(N/C(=C/c1ccc(Cl)cc1)C(=O)N1CCCC1)c1ccccc1`, -8.81%.
In the case of `CN1CCN(/N=C/c2cccc(Cl)c2Cl)CC1.Cl` it was 6.09%.
In the case of `COC(=O)C1=C2c3[nH]c4ccccc4c3CCN2C(=O)CC1` it was -23.1%; in that of `COc1ccc(C(=O)n2nc(-c3ccco3)nc2SC)cc1OC`, 3.41%.
As for `O=C1/C(=C/c2cccs2)SC(=S)N1N1CCOCC1`, the “hERG current change (%, negative = inhibition) at 10uM” value is on record as 5.26%.
With `Cc1ccc2c(C(=O)CN3CCN(C4CCCCC4)CC3)c(C)[nH]c2c1` the figure was -55.1%; with `Cl.O=C(NN1CCN(Cc2ccccc2Cl)CC1)c1ccc(Cl)cc1`, -10.6%; with `CCOC(=O)N1CCN(C(=O)c2ccc(Oc3ccc([N+](=O)[O-])cc3)cc2)CC1`, -68.3%.
For the compound `Cc1cnc(C(=O)OCC(=O)N=c2sccn2Cc2ccccc2Cl)cn1`, the “hERG current change (%, negative = inhibition) at 10uM” value is reported as 10.1%.
As to `Cc1ccc(S(=O)(=O)n2nc(C)c(Br)c2C)c(C)c1C`, the “hERG current change (%, negative = inhibition) at 10uM” value was determined as 20.8%.
In the case of `CC(NC(=O)c1cc(F)c(F)c(F)c1F)c1ccc(-n2ccnc2)cc1` (stereo not drawn) it was -65.2%; in that of `O=C(Nc1ccnn1C1CCN(Cc2ccc(CO)o2)CC1)c1ccccc1Cl`, -0.636%.
In the case of `O=C(c1cccc(N2C(=O)C3C4C=CC(C4)C3C2=O)c1)N1CCN(c2ccccc2)CC1` (stereo not drawn) it was -1.68%; in that of `COc1ccccc1C(=O)NCCC(=O)N(C)CC(=O)Nc1ccc(C)cc1`, 7.91%.
With `Cc1ccc(C(=O)NCCCN2CCN(CCCNC(=O)c3ccc(C)cc3)CC2)cc1` the figure was -67.5%; with `Cc1ccc(S(=O)(=O)N2CCN(c3ccc([N+](=O)[O-])c(Sc4nncn4C)c3)CC2)cc1`, -62.3%.
On to `CC(C)(C)NC(=O)NC(=O)CSc1ccc(S(=O)(=O)N2CCCCC2)cn1`, for which the “hERG current change (%, negative = inhibition) at 10uM” value turned out to be -13.5%.
In the case of `O=C(N/N=C/c1ccc(COc2ccc(Br)cc2)o1)c1ccco1` it was 2.73%; in that of `Cc1ncc(CO)c(/C=N/Nc2cccc(Cl)n2)c1O.Cl`, 8.89%; in that of `Cn1c(SCCCC(=O)c2ccccc2)nnc1-c1ccncc1`, -42.9%.
In the case of `CC(C)(C)NC(=S)NNC(=O)[C@H]1C[C@@H]1c1ccccc1` it was 11%.
